An excerpt weighted towards active compounds, which were near 21% of everything screened.
Pf growth 96h = P. falciparum growth inhibition at 96 hours | P. falciparum luciferase reporter growth, 96 h | Potency, µM (series often up to 28.7 µM), for the others: at the top dose activity change, negative = inhibition, usual class: inhibitors | actives 6.9% (n = 320,000) | AID 504834; also: potency is read from the fitted curve at half-maximal effect; % is scaled to controls: 0 for no effect and ±100 for the full control effect
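Two-generation exposure (96 h) targets delayed-death phenotype. Reporter parasites carrying integrated firefly luciferase, in red cells at 2% hematocrit and 0.05% parasitemia final, kept at 37 C, 5% CO2; luminescence loss indicates inhibition.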
Giardia FBPA inh = inhibitors of Giardia lamblia fructose-1,6-bisphosphate aldolase. A8B2U2. purified Giardia FBPA. Potency, µM (titrated, usually from 59.6 µM), inactives show top-dose activity, negative = inhibition, usual class: inhibitors. actives 0.71% (n = 290,000). AID 2451; also: potency is read from the fitted curve at half-maximal effect; % is scaled to controls: 0 for no effect and ±100 for the full control effect; nearly all actives have a fitted effect of over 55% in size
Target sequence (A8B2U2 whole entry, looked up): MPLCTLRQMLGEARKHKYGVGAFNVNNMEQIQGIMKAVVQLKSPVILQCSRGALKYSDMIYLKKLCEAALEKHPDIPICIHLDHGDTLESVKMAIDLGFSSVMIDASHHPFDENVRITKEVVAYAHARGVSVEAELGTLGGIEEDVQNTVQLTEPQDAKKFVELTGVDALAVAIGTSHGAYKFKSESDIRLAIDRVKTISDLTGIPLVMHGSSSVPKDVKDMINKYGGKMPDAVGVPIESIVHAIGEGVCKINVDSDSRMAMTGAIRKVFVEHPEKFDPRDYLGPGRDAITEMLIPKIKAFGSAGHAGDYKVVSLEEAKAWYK
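40 nM FBPA preincubated 10 min at RT with compound (up to 57.5 uM final), then substrate plus GAPDH/TPI/NAD/arsenate coupling and diaphorase/resazurin added. Fluorescence read after 20 min at RT, 525/598 nm.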
Shiga toxin inh = blocks Shiga toxin action in Vero cells; Vero cells, Shiga toxin protein synthesis inhibition reporter; inhibition, % at 38.7 µM; actives 9.2% (n = 290,000); in the data active = inhibition mostly above about 28%, no sharp cut-off; inactive = mostly below about 43%; also: 0% is about no effect
Pf growth 48h = inhibits P. falciparum growth in the first generation, 48 h; P. falciparum luciferase growth in erythrocytes, 48 h; Potency, µM (top dose mostly 28.7 µM), without a hit: at the highest dose activity change, negative = inhibition, hits mostly inhibitors; actives 5.9% (n = 310,000); AID 504832; also: potency is read from the fitted curve at half-maximal effect; % is scaled to controls: 0 for no effect and ±100 for the full control effect
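Luciferase-expressing parasites in RBCs, 2% Hct / 0.1% parasitemia final; RPMI 1640 + 0.5% Albumax; 37 C, 5% CO2, one generation; luminescence read-out, lower signal = inhibition.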
Cycloheximide cs = counter-screen for Shiga toxin inhibitors: cycloheximide protein synthesis inhibition; cell reporter, cycloheximide protein synthesis inhibition counterscreen; max response, %; actives 12% (n = 300,000); AID 2314; in the data active = max response mostly above about 13%, no sharp cut-off; inactive = mostly below about 14%; also: read at 38.3 µM for the half of the compounds with a filed dose; 0% is about no effect
NS1 inh = inhibitors of influenza NS1 protein function | Potency, µM (doses to about 46.1 µM), for inactives: top-dose activity, positive = more growth | AID 2326 | actives 0.4% (n = 270,000); calls by dose curve; also: potency is read from the fitted curve at half-maximal effect; actives are rising curves; nearly all actives have a fitted effect of over 50% in size
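Recovery from NS1-induced slow growth read by OD600 in budding yeast switched to galactose assay medium (pH 6.0, -URA) at 1:100 dilution. Compound 23 nl per well; the matching strain lacking NS1 serves as control.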
An asterisk follows results filed as active; i = inactive; u = inconclusive; x = not tested or not shown; + = active, no number; [ ] = another dose, or the depositor's remark. Unless noted, calls follow the shape of the dose curve; as a rule, active = well fitted curve in the direction sought with a large enough effect; inconclusive = small, poorly fitted or top-dose-only effect, or another doubt; inactive = no such curve, though single readings can be large; an effect the other way counts as inactive or inconclusive.

SMILES	Pf growth 96h	Giardia FBPA inh	Shiga toxin inh	Pf growth 48h	Cycloheximide cs	NS1 inh
CCCCCN(CCCCC)C(=O)[C@H](CCC(=O)O)NC(=O)[C@H](Cc1ccc(OP(=O)(O)O)cc1)NC(C)=O	x	3%	15	x	14	x
O=C(Nc1ccc2c(c1)OCCO2)N1CCOCC1	i	-6%	54	397%	25	x
Clc1ccc(-c2nc3cc(CN4CCCCC4)ccc3o2)cc1	10%	2%	54*	19%	36*	-1%
Cn1cccc1C(=O)NC1CCCCCC1	244%	x	x	321%	x	x
CC(=O)Nc1ccc(Br)cc1C(=O)C(=O)O	-9%	-21%	-6	11%	1	-7%
CCCCOc1ccc(N2C(=O)CC(NCc3ccncc3)C2=O)cc1 (centres undefined)	-9%	-1%	-8	35%	-2	x
COc1ccc(NC(=O)C2CCN(S(=O)(=O)c3cccc4cccnc34)CC2)cc1OC	6.6µM*	-1%	18	-7%	1	-36%
COc1ccc(N(C(=O)C(C)C)S(=O)(=O)c2ccc3ccccc3c2)cc1	12%	1%	x	47%	1	-3%
CCOc1ccc2nc(SCC(=O)NC(=O)NCc3ccco3)sc2c1	34%	-10%	2	-1%	3	-3%
COC(=O)c1cc(OC)c(OC)cc1NC(=O)CC1CCCCC1	19%	3%	3	10µM*	4	-8%
CCN(Cc1ccncc1)Cc1nc(-c2ccc(C(=O)OC)cc2)no1	-53%	3%	-6	6%	-1	3%
O=C(CSc1ncccn1)Nc1cc(Cl)ccc1[N+](=O)[O-]	-12%	6%	19	12%	23*	x
COc1ccc(CNc2ccnc(-c3cccc(C#N)c3)n2)c(OC)c1	x	-11%	x	x	x	x
CCOc1ccc(C(=O)Nc2ccc(Cl)cn2)cc1Cl	u	-6%	106*	115%	38*	-3%
c1ccc2oc(CCc3nc4ccccc4o3)nc2c1	42%	2%	20	36%	15*	-16%
Cc1ccc2nc(-c3ccc(O)cc3)oc2c1	u	0%	14	249%	19*	-4%
COc1ccc2c(c1OC)C(=O)N1C2SC(C)(C)[C@H]1C(=O)NC1CC1 (some centres undefined)	-23%	u	-7	14%	-4	-5%
O=C(NNC(=S)Nc1ccc(Cl)cc1Cl)c1ccncc1	4.1µM*	u	31	24%	14*	12%
COc1ccc(C(=O)Nc2cc3c(cc2N2CCOCC2)n(C)c(=O)n3C)cc1OC	u	x	-4	u	-2	-2%
CC(C)CC(=O)Nc1ccc(C(=O)CN2C(=O)NC3(CCOc4ccccc43)C2=O)cc1 (centres undefined)	-5%	x	x	u	x	x
O=C1CCC(O)CCN1CCSc1ccccc1 (centres undefined)	109%	5%	50*	34%	34*	20%
COCCN(CC(=O)Nc1ccccc1C(F)(F)F)C(=O)/C=C/c1ccc2ccccc2n1	15µM*	x	x	u	x	x
O=S(=O)(c1ccccc1)N1CCC[C@@]2(CCN(c3ncccn3)C2)C1	x	1%	x	x	x	x
Cc1cccc(OCc2nc3ccccc3n2C)c1	35%	-27%	29*	65%	37*	-44%
Cc1ccc(NC(=O)CNCc2ccccc2)c(Br)c1	u	1%	157*	122%	16*	x
SMILES	Pf growth 96h	Giardia FBPA inh	Shiga toxin inh	Pf growth 48h	Cycloheximide cs	NS1 inh
Cc1nn(Cc2ccc([N+](=O)[O-])cc2)c(=O)n1-c1c(F)cccc1F	0%	2%	-2	-15%	-2	3%
COC(=O)CC[C@H](N)C(=O)O	-25%	x	x	2%	x	x
O=C(Nc1ccccc1)OCCOc1ccccc1Br	u	-14%	28*	49%	35*	-9%
Cc1ccc(-c2csc(C(C#N)=C3CCCC3)n2)cc1	x	x	74*	229%	25*	-9%
CC(C)Cn1c2c(c(=O)[nH]c1=O)C(C(F)(F)F)(C(F)(F)F)N=C(CCC1CCCCC1)N2	0%	0%	-5	9.3µM*	-7	11%
CN(C)c1ccc(CNc2nc3ccccc3s2)cc1	-6%	8%	68*	137%	34*	-11%
CN(C(=O)c1ccc(-c2nn(C)c(=O)c3ccccc23)cc1)C1CCCCC1	13%	x	12	12µM*	14	-8%
CC1CCN(C(=O)COC(=O)c2n[nH]c3ccccc23)CC1	383%	-3%	79*	278%	41*	-10%
Cc1ccsc1C(=O)N(c1nc2ccccc2s1)c1c(C)cccc1C	8.3µM*	3%	-14	12µM*	-1	7%
O=C(NCCN1C(=O)S/C(=C\c2ccc(F)cc2)C1=O)c1cccc(S(=O)(=O)N2CCOCC2)c1	u	-12%	+	-6%	69*	13%
O=C(OCC(=O)N1CCCCCC1)c1n[nH]c(=O)c2ccccc12	2%	10%	-14	0%	-1	0%
CC(C)c1nn2c(=O)cc(CSc3ccccc3NC(=O)c3ccccc3F)nc2s1	8.3µM*	0%	7	u	-3	-15%
CN1CCN(CC(=O)Nc2ccc(Oc3ccccc3)cc2)CC1	31%	-6%	-9	u	6	2%
OC1OC[C@H](O)[C@H](O)[C@H]1O (some centres undefined)	x	3%	-1	x	-6	x
Cc1c(C(=O)NCc2ccc(F)cc2)c(-c2ccccc2)nn1-c1ccccc1	5.9µM*	-2%	-6	x	-4	6%
COc1ccc(/C(N)=N/OC(=O)c2ccc(C)c([N+](=O)[O-])c2)cc1OC	x	3%	-1	x	-3	-7%
C/C(CC(=O)Nc1ccc(C)c(Cl)c1)=N\NC(=O)Cc1cccs1	7%	-4%	26	4%	17*	-40%
CCC(CC)C(=O)Nc1ccc(Sc2ccc([N+](=O)[O-])cc2)cc1	u	3%	-4	7.4µM*	6	-3%
COc1ccc(CN(C)C(C)C(=O)Nc2ccc(S(=O)(=O)N3CCCCC3)cc2)cc1F (centres undefined)	u	x	x	10µM*	x	x
C=C1CCN(C(CC(C)C)C(=O)Nc2nc3ccc(Cl)cc3s2)S(=O)(=O)c2ccccc21 (centres undefined)	x	-1%	9	x	6	x

Screening data as filed in PubChem.
